The values below come from PubChem BioAssay AID834 (PCMD, 2007).

Out of some 85,000 compounds screened, about 120 (0.14%) were called active.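 The calls were made as follows: active = inhibition above 20%; inactive = inhibition below 20%.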 For the sample, actives were picked, then their nearest neighbours and some compounds at random.

The nature of this experiment: clotrimazole potentiators killing Candida biofilms, primary screen, with clotrimazole, Alamar Blue (AID 834).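 Also: preformed 24 hr biofilms exposed to compound for 48 hr; 0% = biofilm without compound and 100% = blank killed by clotrimazole plus chlorhexidine.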 The following applies: C. albicans biofilm + clotrimazole, at 6 µM, hits give high values. (Alamar Blue is a resazurin reagent that responds to reducing activity.)
In general, inhibition refers to the relative decrease from the control value, in per cent. In the case of `Cc1noc(COc2ccccc2OCc2onc(C)c2Cl)c1Cl`, the inhibition is -3.84% (inactive).
With `COc1ccc(CN(CC(=O)NC2CCCC2)C(=O)CCC(=O)Nc2cc(C)on2)cc1` the figure was -2.23% (inactive); with `CC(=O)C1=C(C)NC(C)=C(C(C)=O)C1c1cn(-c2ccccc2)nc1-c1cccs1`, 4.22% (inactive); with `S=C1NC(c2ccccc2)=NCN1c1ccc(Br)cc1`, 5.98% (inactive).
Next, `CC1CCN(S(=O)(=O)c2ccc(S(=O)(=O)NCc3ccco3)cc2)CC1`: 6.18% (inactive).
Next, `CCNc1nc(NC(C)C)nc(OCCOC(=O)c2ccccc2)n1`: 2.57% (inactive).
Take `CC(C)OC(=O)c1c(NC(=O)c2ccco2)sc2c1CCCC2`: the inhibition is 4.89% (inactive).
Regarding `CCN(CC)C(=O)CSc1nnc(C2CCCCC2)o1`, the inhibition was 2.47% (inactive).
With `FC(F)(F)c1cc(-c2ccco2)nc(NCc2ccc(Cl)cc2)n1` the figure was -7.36% (inactive); with `Cc1ccc(S(=O)(=O)NCC(C)NS(C)(=O)=O)cc1` (stereo not given), 3.23% (inactive); with `O=C(NC(C(=O)NCCN1CCOCC1)C12CC3CC(CC(C3)C1)C2)C1CCCCC1` (stereo not given), -1.05% (inactive).
With `O=C(c1ccc(CN2CCOCC2)cc1)N1CCN(c2ccccc2F)CC1` the figure was 3.38% (inactive); with `CC(c1ccco1)N(C(=O)COc1ccccc1[N+](=O)[O-])c1ccccn1` (stereo not given), 7.57% (inactive).
Next, `CCOC(=O)CSc1nc2ccc(C)cc2[nH]1`: 4.49% (inactive); `C=CCNC(=O)c1cc2nc(C3CC3)cc(C(F)F)n2n1`: 3.65% (inactive).
For `CC(C)Nc1ncnc2c1nnn2Cc1ccccc1`, the inhibition is -1.71% (inactive).
With `OC(COc1ccc2c(c1)CCC2)CN1CCN(c2cccc(Cl)c2)CC1` (stereo not given) the figure was 3.52% (inactive); with `CCn1c2ccccc2c2cc(NC(=S)N3CCOCC3)ccc21`, 5.56% (inactive).
Next, `Cc1[nH]n(-c2ccc(Cl)cc2)c(=O)c1/C=N/n1c(C)nc2ccccc2c1=O`: 7.46% (inactive); `Fc1ccccc1/C=C1\CCCC2=C1Nc1ncnn1C2c1ccccc1F` (stereo not given): 56.5% (active).
With `CC/C(O)=N\S(=O)(=O)c1ccc(N=NN(C)C)cc1` the figure was 3.86% (inactive); with `O=P(O)(CP(=O)(c1ccccc1)c1ccccc1)c1ccccc1O`, 7.77% (inactive).
As to `CC(C)N1C(=S)SC(C)(C)C1n1oc(=O)n(-c2ccc(Cl)c(Cl)c2)c1=O` (stereo not given), the inhibition is 8.09% (inactive).
Next, `OC(c1ccccc1)c1nccn1Cc1ccccc1` (stereo not given): 6.12% (inactive); `CCN1CCN(C(=O)C2(NC(=O)Nc3cccc(F)c3)CCCCC2)CC1`: -2.53% (inactive).
With `CC(C)(CNC(=O)c1cc(=O)[nH]c2ccccc12)N1CCOCC1` the figure was 6.02% (inactive).
With `COC(=O)c1sccc1-n1cccc1C(=O)C(=O)N1CCCCC1` the figure was 6.37% (inactive); with `CC(C)(C)n1nnnc1C(c1ccc(Cl)cc1)N1CCSCC1` (stereo not given), 6.98% (inactive).
On to `CCCc1nc2sc3c(c2c(=O)n1NC(=O)CCCl)CCCC3`, for which the inhibition was -7.02% (inactive).
With `CCC(C)NC(=O)CCCc1ccccc1` (stereo not given) the figure was 5.94% (inactive); with `CC(C)OC(=O)CN1C(=O)C(=O)c2ccccc21`, -1.96% (inactive); with `CC(C)CC(=O)Nc1cc(C(F)(F)F)ccc1N1CCOCC1`, 1.97% (inactive).
With `Clc1cccc(N=C2NN=C(c3ccc4c(c3)OCCO4)CS2)c1` the figure was 1.81% (inactive); with `O=S(=O)(NCCc1ccccc1)c1ccccc1`, 5.09% (inactive).
With `O=C(c1ccccc1Oc1ccccc1)N1CCN(c2ccc(F)cc2)CC1` the figure was 6.89% (inactive).
Consider `Cc1ccc(N(Cc2ccc(C(=O)Nc3ccccc3C(=O)NCc3ccco3)cc2)S(C)(=O)=O)cc1C`, for which the inhibition is 0.88% (inactive).
With `CCc1ccc(NC(=O)CN2C(=O)CSC2=O)cc1` the figure was 5.49% (inactive).
With `Cc1nnc(SCC(=O)NC2CCCC2)s1` the figure was 1.39% (inactive).
`COc1ccc(CCN2C(=O)C3CC=C(C)CC3C2=O)cc1OC` (stereo not given): the inhibition was 1.85% (inactive).
Next, `Brc1ccc(-c2nnc(-c3ccccc3)o2)o1`: 6.11% (inactive); `Cn1c(-c2sc3cc(C(F)(F)F)cnc3c2-c2ccccc2)n[nH]c1=S`: 1.53% (inactive).
For `Cc1nn(Cc2ccccc2)c2c1C(c1ccccc1)C(C#N)=C(N)O2` (stereo not given), the inhibition was 4.23% (inactive).
With `CCCCOc1ccc(N(CC(=O)NCC2CCCO2)C(=O)CCC(=O)Nc2cc(C)ccn2)cc1` (stereo not given) the figure was 5.21% (inactive); with `Cc1ccc(C(=O)N/N=C/c2sc(=O)n(Cc3cccc(C(=O)O)c3)c2Cl)cc1`, 8.24% (inactive); with `CCOC(=O)c1cnc(SCc2nc(N)nc(Nc3ccc(OC)cc3)n2)nc1N`, 1.79% (inactive).
Turning to `CCn1nccc1C(=O)Nc1ccc(Cl)c(Cl)c1`, the inhibition is 6.51% (inactive).
Next, `CCn1c(SCC(=O)Nc2ccc(OC)c(OC)c2)nnc1-c1c[nH]c2ccccc12`: 2.3% (inactive); `C=CCn1c(-c2ccc3[nH]c(C)c(C)c3c2)n[nH]c1=S`: 0.31% (inactive); `CCC(=O)Nc1ccc(S(=O)(=O)NCC2CCCO2)cc1` (stereo not given): 5.21% (inactive).
Next, `CC1=NN(C(C)C)C(=O)C1`: 9.86% (inactive); `CCOC(=O)C1CSC(CC(=O)Nc2ccc(OCC)cc2)C(=O)N1` (stereo not given): 3.56% (inactive).
Next, `O=C(c1cccc(F)c1)N1CCC(O)(c2cccnc2)CC1`: 8.81% (inactive); `Cc1ccc(CCN2CC(C(=O)O)CC2=O)cc1` (stereo not given): 2.77% (inactive).
On to `Cc1cccc2nc(CSc3nc4[nH]ncc4c(=O)n3-c3cccc(Cl)c3)cc(=O)n12`, for which the inhibition is -2.14% (inactive).
Next, `Cn1c2c(c(=O)n(C)c1=O)C(c1cccc([N+](=O)[O-])c1)Nc1ccccc1O2` (stereo not given): 6.05% (inactive).
With `Cc1ccc(S(=O)(=O)N(c2cccc(C)c2)C2CCS(=O)(=O)C2)cc1` (stereo not given) the figure was 11.2% (inactive); with `CC(C)(C)NC(=O)Cn1c(SCC(=O)Nc2nccs2)nc2ccccc21`, -3.28% (inactive).
On to `Cc1ccc(Cc2c(C)nc3nc(SCC(=O)NCCN4CCOCC4)nn3c2C)cc1`, for which the inhibition was -3.03% (inactive).
With `COC(=O)c1ccc(CSc2nnc(NC(C)C)s2)cc1` the figure was 8.02% (inactive); with `Cc1ccc(-c2cc(C(=O)NCC3CCCO3)c3ccccc3n2)o1` (stereo not given), 5.01% (inactive); with `Cc1ccccc1-n1c(C)cc(/C=C2\NC(=O)NC2=O)c1C`, 2.93% (inactive).
Next, `Cc1cccn2c(=O)c(/C=C(\C#N)S(=O)(=O)c3ccc(Cl)cc3)c(N3CCC(C(N)=O)CC3)nc12`: 45.2% (active); `COCCNC(=O)Cn1cc(C(=O)c2cccs2)c2ccccc21`: -3% (inactive).
With `Cc1cccc(N2CCN(C(c3ccc(N(C)C)cc3)c3nnnn3C(C)(C)C)CC2)c1C` (stereo not given) the figure was 4.97% (inactive); with `Cc1ccc(CNC(=O)COc2ccc(S(=O)(=O)NC(C)C)cc2)cc1`, 4.65% (inactive).
As for `CN(C)[C@@H]1C(=O)C(C(N)=O)=C(O)[C@@]2(O)C(=O)C3=C(O)c4c(O)ccc(Cl)c4[C@@H](O)[C@H]3C[C@@H]12`, the inhibition is 29.9% (active).
On to `CCn1nnnc1SCC(=O)c1ccc(C)cc1C`, for which the inhibition was -2.31% (inactive).
Regarding `CC(=O)Nc1ccc(NC(=O)CSCc2cnn(-c3ccccc3)c2-n2cccc2)cc1`, the inhibition is 5.53% (inactive).
Next, `CCCOc1cc(C)c(S(=O)(=O)n2nnc3ccccc32)cc1C`: 2.8% (inactive).
Next, `COc1cc(C)c(C(C)C)cc1S(=O)(=O)n1ccnc1`: 1.15% (inactive).
With `COc1ccccc1-c1nc(C#N)c(N2CCC(C(N)=O)CC2)o1` the figure was 7.17% (inactive).
As for `COc1ccc(CN(Cc2ccco2)S(=O)(=O)c2ccc(S(=O)(=O)N3CCCC3)cc2)cc1`, the inhibition was 1.45% (inactive).
With `CC(=O)NC1=NN(C(C)=O)C(C)(c2ccc(Cl)s2)S1` (stereo not given) the figure was 6.61% (inactive); with `CC(C)(C)c1nc2ccccc2c(=O)n1N1C(=O)c2ccccc2C1=O`, 1.87% (inactive).
Next, `COc1ccccc1C(=O)N1CC2(C)CC1CC(C)(C)C2` (stereo not given): -0.87% (inactive); `COc1ccc(S(=O)(=O)NCc2ccc(C(=O)N(C)Cc3ccco3)cc2)cc1`: 4.38% (inactive); `CCOCCn1c(C(C)C)nc2ccccc21`: 0.21% (inactive).
Next, `CC1=NN(/C(=N\c2nnc(C)s2)Nc2ccccc2)[C@H](c2ccc(C)cc2)S1`: 4.3% (inactive); `CCCc1cc(=O)[nH]c(SCC(=O)c2cc(C)n(CCC)c2C)n1`: 9.55% (inactive); `COC(=O)c1ccccc1Sc1c(/C=N/OCc2ccc(Cl)cc2)c(C(F)(F)F)nn1C`: -1.64% (inactive).
As for `CCOc1ccccc1NC(=O)c1cccnc1`, the inhibition was 4.81% (inactive).
With `CCCCNS(=O)(=O)c1ccc(S(=O)(=O)n2cnc3ccccc32)cc1` the figure was 0.82% (inactive).
With `CCOC(=O)c1ccc2c(c1)nc(SCC(=O)NC(C)C)n2CC` the figure was -0.28% (inactive); with `COC(=O)c1cccc(-n2[nH]nnc2=S)c1`, -3.99% (inactive).
Next, `CCOc1ccc(S(=O)(=O)NCCSc2ccccc2)cc1`: -7.35% (inactive).
Regarding `CCOC(=O)c1c(NC(=O)CSc2nnc(CNc3ccc(C)cc3C)o2)sc(C)c1C`, the inhibition was 0.89% (inactive).
With `CCCCNC(=O)C1(c2ccc(OC)cc2)CCOCC1` the figure was 3.55% (inactive); with `O=C(CN1CCOCC1)Nc1ccccc1`, 2.89% (inactive).
As to `COC(=O)c1ccc(Sc2ccc(F)cc2)c(N)c1`, the inhibition was 2.2% (inactive).
Next, `CN1C(=O)C(CC(N)=O)N(NC(=O)c2ccc(Cl)cc2)C1=S` (stereo not given): 7.03% (inactive); `CCc1ccc(C2C(C#N)=C(N)Oc3n[nH]c(CC(=O)OC)c32)cc1` (stereo not given): 8.34% (inactive).
With `COc1ccc(NC(=O)C2C3C=CC(C3)C2C(=O)NCc2ccccn2)c(OC)c1` (stereo not given), the inhibition is 3.96% (inactive).
With `CC(C)(C)C1CCc2c(sc3nc(SCC(N)=O)nc(N)c23)C1` (stereo not given) the figure was 9.53% (inactive); with `COCC(=O)Nc1ccc(Br)cc1`, 5.17% (inactive).
In the case of `CCN1C(=O)/C(=C2/Sc3ccc(OC)cc3N2C)SC1=Nc1ccc(C)cc1`, the inhibition was -3.03% (inactive).
